This is one part of a sample in which hits are shown more often than they occur.
ERK EGF inh = qHTS Assay for Inhibitors of the ERK Signaling Pathway using a Homogeneous Screening Assay; Stimulation with EGF; 130,000 compounds, 0.41% hits; Potency, µM (series often up to 11.5 µM), hits mostly inhibitors; HEK293-V1b, EGF-stimulated phospho-ERK AlphaScreen; active = well fitted inhibition curve with a large enough effect; note: nearly all actives have a fitted effect of over 55% in size
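Cell line HEK293 (stable V1b), low serum overnight. Pretreatment: compound 30 min, 37C. EGF 25 nM, 5 min. Detection: SureFire AlphaScreen, 5 h RT. AC50 via standard Hill equation.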
Hits are given with their value; – = inactive.

SMILES	ERK EGF inh
CCN(CC)c1ccc(/C=C(/C#N)C(=O)NC(C)C)o1	–
CCCCCC(=O)/C=C/[C@@H]1[C@@H](C/C=C\CCCC(=O)O)[C@@H](O)C[C@H]1O	–
COC(=O)c1cccc(Nc2nc(-c3cccnc3)nc3ccccc23)c1	–
O=[N+]([O-])c1ccc(O)c(Nc2ncnc3ccccc23)c1	–
Cc1ccc(NC2=C/C(=N\S(=O)(=O)c3cccs3)c3ccccc3C2=O)c(C)c1	13µM
COc1ccc2c(c1)C(=O)[C@H](OC(=O)NCCc1ccc(OC)c(OC)c1)[C@@H](c1ccc(OC)c(Br)c1)O2	–
C=C1CC[C@H](O)C/C1=C/C=C1\CCC[C@]2(C)[C@@H]([C@H](C)CC[C@@H](O)C(C)(C)O)CC[C@@H]12	–
CC/C=C\C/C=C\C/C=C\C/C=C\C/C=C\CCC(=O)O[C@H](COCCCCCCCCCCCCCCCC)COP(=O)([O-])OCC[N+](C)(C)C	–
C=CCOC(=O)[C@H](O)[C@@H](O)C(=O)OCC=C	–
CC(C)C(=O)NC(=S)Nc1ccccc1N1CCN(C(=O)c2ccccc2)CC1	–
C=CCC(O)(C#Cc1ccccc1)c1ccccc1 (stereo not drawn)	–
O=C1C(Nc2ccc(O)cc2)=C/C(=N/S(=O)(=O)c2cccs2)c2ccccc21	18µM
CC(=O)c1ccccc1OCC(O)CN1CCN(CCN2C(=O)c3cccc4cccc(c34)C2=O)CC1 (stereo not drawn)	25µM
Cc1ccccc1Nc1oc(-c2ccccc2)nc1-c1ccccc1	–
COc1ccc2c(c1)O[C@@H](c1ccc3c(c1)OCO3)[C@H](O)C2=O	–
CC1(OC(=O)c2ccco2)C(=O)C2=COC(C3CC3)=CC2=C(Br)C1=O (stereo not drawn)	–
CCc1cccc(Nc2cc(C)nc3ncnn23)c1	–
CCCCCCCc1cc2c(cn1)=C(OC)C(C)(OC(C)=O)C(=O)C=2Cl (stereo not drawn)	–
CCN(CC)CCn1c(-c2ccccc2)nc2c(NCc3ccccc3)nc(C)nc21	–
O=C(Oc1cccc(Nc2ncnc3ccccc23)c1)c1cccnc1	14µM
COc1ccc2c(c1)oc(=O)c1cc(OC)ccc12	–
COc1cc2nc3c(c([Si](C)(C)C(C)(C)C)c2cc1OC)Cn1c-3cccc1=O	–
Cc1ccc(NC(=S)NC(=O)c2ccc(F)cc2)cc1S(=O)(=O)Nc1cccc(Cl)c1	–
COC(=O)[C@@]1(Cc2ccc(F)cc2)[C@H]2c3cc(C(=O)N(C)C)n(Cc4ccccc4)c3C[C@H]2CN1C(=O)c1ccccc1	–
COc1ccccc1NC1=C(N2CCCCC2)C(=O)c2ccccc2C1=O	25µM
SMILES	ERK EGF inh
Cc1ccc(C(=O)NC(=S)/C=C2\N(C)c3ccccc3C2(C)C)cc1	25µM
CCN(CC)c1ccc(NC2CC(=O)N(CCc3ccc(OC)cc3)C2=O)cc1 (stereo not drawn)	35µM
NC(=O)Cc1nc2scc(-c3ccccc3)c2c(=O)[nH]1	–
COc1ccc(C(=O)Oc2cccc(Nc3ncnc4ccccc34)c2)cc1OC	25µM
Cc1ccccc1NC(=S)NCC1CCN(C(C)c2ccccc2)C1 (stereo not drawn)	–
O=C1c2cccc3cccc(c23)C(=O)N1CCN1CCN(CC(O)COCc2ccc(Cl)cc2)CC1 (stereo not drawn)	32µM
O=C1/C(=C/c2ccncc2)N=C2CCCCCN12	–
CCN(CC)[C@@H](C)CN1c2ccccc2Sc2ccccc21	–
N#Cc1ccc(NC(=O)Nc2ccc(Oc3ccc(NC(=O)Nc4ccc(C#N)cc4)cc3)cc2)cc1	32µM
CN(C)/C=C1\C(=O)ON=C1c1ccccc1	–
CC(=O)c1ccccc1OC(=O)CCN1C(=O)c2ccccc2C1=O	–
CS/C(=N\S(=O)(=O)c1cccs1)Nc1ccc(F)cc1	–
COc1ccc(CNc2ncnc3cc(OC)c(OC)cc23)cc1OC	–
C=C1C(=O)C=C2CN(C(=O)c3ccccc3)[C@@](Cc3ccc(F)cc3)(C(=O)OC)[C@@H]12	22µM
COC(=O)[C@@]1(Cc2ccc(OC)cc2)[C@@H]2C(=CC(=O)[C@H]2CC(=O)C(=O)N(C)C)CN1C(=O)c1ccccc1	–
CC1=NN(c2ccccc2)C(=O)C1=C(C)C	–
CCCCC/C=C\C\C=C/C=C/C=C/[C@@H](O)[C@@H](O)CCCC(=O)O	–
CC(C)C[C@@H](CC(=O)N[C@@H](CCC(=O)O)CC(=O)O)NC(=O)[C@@H]1CNCC[C@H]1NC(=O)C[C@H](CCCN)NC(=O)C[C@H](Cc1ccccc1)NC(=O)[C@@H]1CCCC[C@H]1N	–
N#C/C(=C\c1ccc(-c2ccccc2)cc1)c1nc(-c2ccco2)cs1	–
COC(=O)N1c2ccccc2C23[C@@H]4CN5CCC[C@]6(CCC12C(O)(C6)C4=O)[C@H]53	–
COc1cccc([C@@H]2Oc3ccc(OC)cc3C[C@H]2O)c1	–
c1coc(CNc2ncnc3[nH]ncc23)c1	–

Source: PubChem
